FBPA coupling cs = inhibits coupling enzyme system, counter-screen for aldolase hits; coupling enzyme system counterscreen, AmpLite Red fluorescence; activity change, negative = inhibition, % at 58.2 µM, hits read low; actives 0.67% (n = 290,000); AID 2472; in the data active means activity change below about -30%
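Compounds tested against the coupling enzymes alone at 57.5 uM final; readout was AmpLite Red fluorescence (525/598 nm) after 20 min at RT.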
VP16 counter = Gal4-VP16 reporter inhibition counter-screen | Drosophila S2 Gal4-VP16 UAS-luciferase, luminescence, 20 h | Potency, µM (series often up to 53.6 µM), without a hit: at the highest dose activity, negative = inhibition, actives largely listed as inhibitors | actives 3.5% (n = 310,000);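 further: Gal4-VP16 expression switched on by copper sulfate through the metallothionein promoter; potency means the concentration at half of the fitted maximal effect; nearly all actives have a fitted effect of over 50% in size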
RORg inh = inhibitors of mouse ROR gamma transcriptional activity; AID 2551; P51450; Drosophila S2 Gal4-RORgamma UAS-luciferase reporter, 20 h; Potency, µM (series often up to 53.6 µM), for the others: at the highest dose activity change, negative = inhibition, usual class: inhibitors; actives 5.4% (n = 310,000); further: potency means the concentration at half of the fitted maximal effect; nearly all actives have a fitted effect of over 60% in size
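Luciferase reporter read in Schneider cells carrying Gal4-RORγ (mouse) and UAS-Photinus luciferase; cells given compound 1 h before 700 uM copper sulfate induction, then incubated 20 h at ambient temperature.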
TSHR antag = blocks TSH signaling through the human TSH receptor; actives 0.2% (n = 330,000); AID 504810; activity change, negative = inhibition, % at 11.5 µM; TSHR-expressing cells, TSH-stimulated cAMP HTRF, 2 h; active compounds read low; P16473;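 active means activity change below a set negative limit, meaning inhibition stronger than a set level, cut at about -70% in these data; inconclusive means activity change between two set negative limits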
Target sequence (P16473 whole entry, looked up): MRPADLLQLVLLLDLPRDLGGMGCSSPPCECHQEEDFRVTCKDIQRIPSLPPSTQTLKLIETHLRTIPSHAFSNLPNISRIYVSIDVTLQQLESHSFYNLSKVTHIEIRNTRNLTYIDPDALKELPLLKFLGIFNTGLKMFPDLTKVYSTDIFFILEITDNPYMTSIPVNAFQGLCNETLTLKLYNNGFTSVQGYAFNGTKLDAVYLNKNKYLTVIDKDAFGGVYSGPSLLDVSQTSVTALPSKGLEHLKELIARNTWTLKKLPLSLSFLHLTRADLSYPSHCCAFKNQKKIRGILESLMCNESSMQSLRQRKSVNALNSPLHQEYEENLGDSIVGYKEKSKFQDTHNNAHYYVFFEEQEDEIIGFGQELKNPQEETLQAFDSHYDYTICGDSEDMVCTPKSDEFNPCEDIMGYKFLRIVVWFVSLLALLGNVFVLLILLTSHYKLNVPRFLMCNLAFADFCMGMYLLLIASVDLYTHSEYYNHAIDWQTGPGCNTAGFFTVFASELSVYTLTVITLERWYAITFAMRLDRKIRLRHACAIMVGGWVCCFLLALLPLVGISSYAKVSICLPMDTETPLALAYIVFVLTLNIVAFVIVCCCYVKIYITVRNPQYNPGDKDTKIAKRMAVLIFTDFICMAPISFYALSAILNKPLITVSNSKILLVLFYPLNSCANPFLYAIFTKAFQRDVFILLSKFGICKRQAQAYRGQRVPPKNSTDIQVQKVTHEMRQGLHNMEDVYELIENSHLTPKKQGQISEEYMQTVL
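TSHR-expressing cells were treated with compounds, then stimulated with TSH at EC80 (4nM final) for 2 hours at 37 deg C. Cellular cAMP was measured by HTRF competition between lysate cAMP and cAMP-d2 for a cryptate-labelled anti-cAMP antibody.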
ELG1 repair inh = inhibitors of ELG1-dependent DNA repair in HEK293T cells; HEK293T ELG1-luciferase reporter, luminescence, 16 h; DNA damage induced by 5-fluorouridine; Potency, µM (top dose mostly 46.1 µM), inactives show at the highest dose activity change, negative = inhibition, most hits filed as inhibitors; actives 2.3% (n = 330,000); AID 504467; further: potency means the concentration at half of the fitted maximal effect; nearly all actives have a fitted effect of over 55% in size
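Luminescence from the luciferase reporter, measured 30 min after ONE-Glo reagent at room temperature, was the read-out. Beforehand, 2,000 cells per well were exposed for 16 hr at 37 °C to 5-fluorouridine together with compound or vehicle.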
The depositor's hits bear a star; u = inconclusive; x = no result given; [ ] = remark or other dose. Most compounds without a hit are left out; they make up all but 8% or so of the library. Unless noted, the call rests on the fitted dose curve; in most records, active means well fitted curve in the direction sought with a large enough effect; inconclusive means small, poorly fitted or top-dose-only effect, or another doubt; inactive means no such curve, though single readings can be large; an effect the other way counts as inactive or inconclusive. On the % scale 0 is the no-effect control and ±100 the full control effect.

SMILES	FBPA coupling cs	VP16 counter	RORg inh	TSHR antag	ELG1 repair inh
O=[N+]([O-])c1ccc(Cl)cc1Sc1cccc2cccnc12	-3	-8%	-1%	-11	12%
CCC1CCCCN1S(=O)(=O)c1ccc(NC(=O)c2nc(S(C)(=O)=O)ncc2Cl)cc1 (stereo not given)	0	4µM*	3.2µM*	-84*	u
CC(C)(C)c1ccc(CN2N=Nc3ccccc3S2(=O)=O)cc1	-49*	1.6µM*	23%	3	u
O=S(=O)(c1ccc(NC(=S)N/N=C/c2ccc(Oc3ccccc3)cc2)cc1)N1CCOCC1	-1	-6%	0.5µM*	-3	12%
Nc1nonc1-n1nnc(C(=O)N/N=C/c2ccccc2Br)c1CN1CCCC1	6	1%	-2%	8	-7%
Cn1c(C(=O)N2CCCC(C(=O)NCc3ccc4c(c3)OCO4)C2)cc2sccc21 (stereo not given)	2	6%	14%	-10	u
O=C(Nn1c(COc2ccccc2)nc2ccccc2c1=O)C(Cl)(Cl)Cl	4	u	u	6	21%
O=C(Cn1cncn1)N/N=C/c1cc([N+](=O)[O-])ccc1O	0	-15%	8.9µM*	-5	u
Cc1nc(N=Nc2cc(S(=O)(=O)O)ccc2S(=O)(=O)O)c(COP(=O)(O)O)c(C=O)c1O	6	-2%	3%	x	x
Cc1c(/C=N\NC(=O)c2ccc([N+](=O)[O-])cc2)cnn1C	5	3%	-34%	11	-7%
COCCn1c(=O)c(-c2ccccc2)nc2cnc(OC)nc21	5	1%	3%	x	x
C#CCn1c(=NC(=O)CSC(C)=O)sc2cc(F)ccc21	7	-29%	2.5µM*	-30	10%
O=C(O)c1ccc2c(c1)S(=O)(=O)c1cc(Cl)ccc1C2=O	x	x	x	-14	u
Cc1cc(C)nc(-n2nc(C)cc2NC(=O)CN2CCCC(C)C2)n1 (stereo not given)	-2	5.6µM*	0.71µM*	-5	-11%
C=CCn1c(=S)[nH]c2sc3c(c2c1=O)CCCC3	5	0.71µM*	0.4µM*	16	u
Cc1cc(Cl)c(S(=O)(=O)NC2CCCC2)cc1OCC(=O)NC1CCCCC1	0	-26%	-11%	-26	9.2µM*
CC1(C)COCN1S(=O)(=O)c1ccc(C(=O)Nc2nnc(-c3ccc(Cl)s3)o2)cc1	8	0.13µM*	0.11µM*	-14	u
S=c1nc(-c2ccc(Cl)cc2)[nH][nH]1	6	-23%	8.9µM*	-7	26%
COc1ccc(/C=C/C(=O)Nc2ccccc2C(=O)O)cc1	-13	10µM*	7.9µM*	13	u
Cc1ccc(N=Nc2c(C)[nH]n(-c3ccccc3)c2=O)c(C)c1	0	18µM*	u	-21	7%
CCOC(=O)c1cc(-c2ccc(OC)cc2F)nc2c1c(C)nn2CCC#N	0	3%	25%	-27	12µM*
Cc1cccc(N(C)S(=O)(=O)c2ccc(-c3cnc(C4CC4)o3)cc2)c1	x	-8%	-2%	19	-22%
COc1cccc(/C=N/NC(=O)CC(=O)NCCc2ccccc2)c1OC	-1	-7%	25%	-4	-26%
Oc1c(C(c2ccccc2Cl)N2CCCC2)ccc2cccnc12 (stereo not given)	-6	-80%	1.6µM*	-8	u
O=C(NC(=S)Nc1cccc2c(O)cccc12)c1ccco1	-4	-10%	-2%	11	20%
SMILES	FBPA coupling cs	VP16 counter	RORg inh	TSHR antag	ELG1 repair inh
Cc1ccc(OCC(=O)N/N=C\c2ccc(C)o2)c([N+](=O)[O-])c1	3	8%	8%	1	11%
C/C(Cn1cnc([N+](=O)[O-])n1)=N\NC(=O)c1ccc(Br)cc1	-4	-4%	u	2	18%
O=C(O)c1sccc1S(=O)(=O)Nc1ccc(Cl)cc1	-3	-5%	13%	x	x
COc1ccc(C(C)=O)c2c(O)cccc12	-37*	5%	10%	-4	3%
Cn1c(CCn2ccccc2=O)nc2cc(NC(=O)COc3ccccc3)ccc21	x	-8%	-4%	-2	u
O=C(CC(SCc1ccco1)c1ccc(O)cc1)c1cccs1 (stereo not given)	0	-14%	0.89µM*	-19	u
CCCn1c(=O)c2[nH]c(-c3ccc(S(=O)(=O)O)cc3)nc2n(CCC)c1=O	x	x	x	-8	11%
CN(C)S(=O)(=O)c1cccc(-c2nn(-c3ccccc3)cc2/C=C2\SC(=S)NC2=O)c1	0	u	13µM*	-74*	23µM*
C=C(C(=O)C(C)(C)O)C(O)c1ccc([N+](=O)[O-])cc1 (stereo not given)	1	-3%	-10%	x	x
COc1ccc(-c2csc3nc(-c4ccccc4OC)oc(=O)c23)cc1	-2	-19%	11µM*	-4	-7%
O=C(CCCCCNc1nc(=S)[nH]c2ccccc12)NCc1ccccc1Cl	-2	u	18µM*	-6	0%
Fc1ccc(NC(=S)NCCc2ccccn2)cc1	-4	u	10µM*	5	26%
Cc1c(C=O)c2ccccc2n1CCOc1ccccc1F	-8	u	u	-23	-1%
O=C(CN1C(=O)c2ccccc2C1=O)Nc1cccc2cccnc12	0	19%	18%	0	16%
Cc1cc(C)c2sc(NC(=O)C3=COCCO3)nc2c1	-17	5.6µM*	0.79µM*	-18	u
NC(=O)c1nsc(C(=O)N(c2ccccc2F)C(C(=O)NCc2ccccc2)c2ccc(O)cc2)c1N (stereo not given)	-2	-5%	26%	-1	6.5µM*
CN(C)S(=O)(=O)c1cccc(NC(=S)Nc2ccc(Cl)cc2Cl)c1	-12	u	20µM*	25	u
